KinaseGlo FLuc = blocks Kinase-Glo luciferase, a counter-screen artifact. Q27757. Kinase-Glo luciferase, ATP luminescence, 8 min. Potency, µM (doses to about 38.3 µM), inactives show at the top dose activity change, negative = inhibition, most hits filed as inhibitors. 200,000 tested, 0.28% active. AID 1379; further: on the % scale 0 is the no-effect control and ±100 the full control effect; nearly all actives have a fitted effect of over 60% in size
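Inhibition of Kinase-Glo luciferase light generation was assessed at 10 uM ATP in pH 7.2 imidazole buffer, with luminescence measured after eight minutes at ambient temperature.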
FLuc counter = firefly luciferase modulation, counter-screen for miR-21 project; 360,000 tested, 6.9% active; P08659; Potency, µM (titrated, usually from 57.5 µM), for inactives: at the highest dose activity change, negative = inhibition, usual class: inhibitors; purified FLuc, Km substrates, luminescence inhibition;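 further: plate controls were vehicle for no effect and reference inhibitor for full effect; nearly all actives have a fitted effect of over 55% in size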
Target sequence (P08659 whole entry, looked up): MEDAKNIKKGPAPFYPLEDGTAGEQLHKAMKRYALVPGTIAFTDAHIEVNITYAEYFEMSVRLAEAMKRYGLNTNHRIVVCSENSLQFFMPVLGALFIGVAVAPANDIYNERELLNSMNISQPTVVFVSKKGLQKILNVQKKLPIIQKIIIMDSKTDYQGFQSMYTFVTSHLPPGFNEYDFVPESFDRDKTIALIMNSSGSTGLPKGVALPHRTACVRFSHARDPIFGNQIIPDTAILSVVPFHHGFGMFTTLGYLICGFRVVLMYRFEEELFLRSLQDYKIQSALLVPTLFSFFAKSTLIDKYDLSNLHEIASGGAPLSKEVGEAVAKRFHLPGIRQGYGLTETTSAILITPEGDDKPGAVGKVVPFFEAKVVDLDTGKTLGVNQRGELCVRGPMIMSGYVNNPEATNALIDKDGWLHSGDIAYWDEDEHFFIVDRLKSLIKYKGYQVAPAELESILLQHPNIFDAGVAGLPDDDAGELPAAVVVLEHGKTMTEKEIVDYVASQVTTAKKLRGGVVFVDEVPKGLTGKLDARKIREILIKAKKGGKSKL
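Biochemical qHTS of compounds, final roughly 60 µM downward over six points, against 10 nM purified firefly luciferase using Km concentrations of substrates (10 uM D-luciferin, 10 uM ATP) in Tris acetate pH 7.5 buffer; luminescence output.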
SMN2 splice up = enhancers of SMN2 splice variant expression | HEK293 SMN2-luciferase splicing reporter, luminescence, 30-36 h | Potency, µM (series often up to 46.1 µM), inactives show top-dose activity change, positive = activation, usual class: activators | 210,000 tested, 2.8% active; further: % of control where 0% means no effect; nearly all actives have a fitted effect of over 55% in size
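HEK293 cells carry an SMN2 […]–luciferase reporter in which exon 7 inclusion puts luciferase in frame. Cells were plated 10-12 h before compound addition, then incubated 30-36 h at 37C. ONE-Glo luminescence was read; sodium butyrate at 4.5 mM final served as control.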
NPC1 prom act = NPC1 promoter activation; Huh7 NPC1 promoter luciferase reporter, 24 h; Potency, µM (top dose mostly 9.22 µM), for the others: top-dose activation, usual class: activators; 320,000 tested, 2.4% active; AID 485313; further: % of control where 0% means no effect; nearly all actives have a fitted effect of over 60% in size
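Compounds in DMSO were transferred onto Huh7 NPC1-luciferase reporter cells pre-incubated 2 h; after 24 h at 37 °C, Amplite reagent was dispensed and luminescence recorded 10 min later.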
Rab9 prom act = activators of Rab9 promoter; Huh7 Rab9 promoter-luciferase reporter, luminescence, 24 h; Potency, µM (titrated, usually from 9.22 µM), inactives show top-dose activation, negative = inhibition, most hits filed as activators; 320,000 tested, 2.8% active; AID 485297; further: % of control where 0% means no effect; nearly all actives have a fitted effect of over 60% in size
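Stable Rab9-luc Huh7, 1500 cells/well, 2 h settle; cmpd in DMSO, 24 h, 37 °C/5% CO2; luciferase reagent 10 min RT; luminescence.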
ELG1 genotoxic = genotoxicity induction in ELG1-luciferase HEK293T cells | HEK293T ELG1-luciferase reporter, luminescence, 16 h | Potency, µM (doses to about 46 µM), inactives show at the highest dose activity change, positive = activation, actives largely listed as activators | 330,000 tested, 1.3% active; further: % of control where 0% means no effect; nearly all actives have a fitted effect of over 60% in size
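Step 1: seed 2,000 HEK293T ELG1-luciferase cells per well. Step 2: add compound or DMSO, incubate 16 hr at 37 °C. Step 3: ONE-Glo, 30 min at room temperature, read luminescence.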
Starred values were filed as active, the others as inactive; ? = inconclusive; · = not tested or not shown; [ ] = dose if it differs, or a comment. Only some compounds are listed: those with a hit (about 7.5% of all), similar ones and a draw of the others. The call rests on the fitted dose curve; in most records, active means well fitted curve in the direction sought with a large enough effect; inconclusive means small, poorly fitted or top-dose-only effect, or another doubt; inactive means no such curve, though single readings can be large; an effect the other way counts as inactive or inconclusive. Potency means the concentration at half of the fitted maximal effect.

SMILES | KinaseGlo FLuc | FLuc counter | SMN2 splice up | NPC1 prom act | Rab9 prom act | ELG1 genotoxic
Cc1cc(C(=O)N/N=C/c2c(C)nn(-c3ccccc3)c2Cl)n[nH]1 | · | 7.6µM* | · | 29% | ? | ?
Cc1cc2nc(-c3cccc(NC(=O)C(C)C)c3C)oc2cc1C | · | 0.48µM* | · | · | · | ·
COc1ccc2ccccc2c1/C=N/NC(=O)c1ccccc1F | · | 21µM* | · | 2% | -2% | 0%
COc1ccc(C(=O)Nc2ccc(C(=O)N3CCCCC3C)cc2)c(OC)c1OC (stereo not given) | · | -3% | · | 2% | -3% | 1%
CC(=O)c1ccc(NC(=O)c2ccc3c(c2)N(Cc2cccc(Cl)c2)C(=O)c2ccccc2S3(=O)=O)cc1 | · | 1% | 3% | · | · | ·
O=c1nc(NCc2ccco2)sc2ncccc12 | 2% | -2% | · | 7% | 0% | 11%
O=C(c1cnc(-c2ccc(Cl)cc2)s1)c1ccc(Cl)cc1Cl | 1% | -20% | -13% | -1% | 6% | 7%
COc1ccc(-n2ncc3c(NCCCN4CCOCC4)ncnc32)cc1 | 1% | 11µM* | -2% | ? | ? | 9.2µM*
Cc1ccc(NC(=O)C2(c3cccs3)CCOCC2)cc1C | 2% | 2% | -17% | -1% | -1% | -3%
CCCN1C(=O)c2ccc(C(=O)Nc3ccccc3C(=O)O)cc2C1=O | · | 3.8µM* | · | ? | 22% | 10%
O=S(=O)(Nc1nc2ccccc2nc1NCC1CCCO1)c1ccccc1 (stereo not given) | · | 0% | · | -2% | -4% | 1%
CN(c1ccc(O)cc1)c1nc(-c2cccs2)cs1 | -4% | -1% | · | -4% | -4% | -3%
COc1ccc(S(=O)(=O)n2ccc(-c3ccc(OCCN(C)c4ccccn4)cc3)n2)cc1 | -2% | 1% | -36% | -13% | -15% | -10%
Cc1ccc(/C=N/NC(=O)c2ccc(C(=O)N/N=C/c3ccc(C)s3)o2)s1 | -3% | ? | 1% | 6% | -1% | 10%
CCc1nnc(NC(=O)c2cc3ccccc3oc2=O)s1 | -8% | -18% | -4% | -1% | -4% | ?
CCOc1ccc(OCc2ccc(C(=O)Nc3cc(OC)c(OC)c(OC)c3)o2)cc1 | · | -14% | -14% | · | · | ·
C=CCSc1n[nH]c(-c2ccc(OCCC)cc2)n1 | -3% | 11µM* | 11µM* | 2.5µM* | 2µM* | 4.6µM*
Cc1ccn2cc(-c3ccc(O)c(O)c3)nc2c1 | · | 3µM* | · | ? | 17% | 3.3µM*
COC(OC)c1ccnc(-c2ccc(OC(=O)c3cccs3)cc2)n1 | 3% | 21µM* | 18% | 2% | 13% | 0%
CCNc1ccc(C(=O)OCC(=O)Nc2cc(C)on2)cc1[N+](=O)[O-] | · | -2% | · | -2% | -4% | 8%
O=C(Nc1nccs1)c1ccc(Br)cc1 | · | 9.5µM* | · | 2.5µM* | 2.2µM* | ?
CN(C(=O)CSc1n[nH]c(-c2cccs2)n1)C1CCS(=O)(=O)C1 (stereo not given) | · | -4% | · | 4% | -2% | -6%
Nc1nnc(-c2cccc(F)c2)s1 | · | -19% | · | 3% | -3% | 7%
COc1ccccc1-c1nnc(NC(=O)c2ccc3c(c2)OCO3)s1 | -2% | 1% | ? | -7% | -13% | 13%
CCOc1ccccc1OCCCOc1ccc(C)cc1Cl | · | 11µM* | · | 27% | ? | 6%
SMILES | KinaseGlo FLuc | FLuc counter | SMN2 splice up | NPC1 prom act | Rab9 prom act | ELG1 genotoxic
CC(=O)c1cccc(NC(=S)NC(=O)c2cncc(Br)c2)c1 | · | ? | · | 2.5µM* | ? | 10%
Cc1cccc(N2CCN(Cc3cc(=O)oc4cc(C)ccc34)CC2C)c1 (stereo not given) | · | 7% | 19% | · | · | ·
Oc1ccc(Br)cc1/C=N/N1CCCCC1 | ? | 9.5µM* | 17%[1.84 µM] | ? | 4.5µM* | ?
Cn1nc(C(=O)NCc2ccc(F)cc2)c2ccccc2c1=O | -7% | 10% | 18µM* | -4% | -6% | 4%
CCOC(=O)C1CCCN(c2ncnc3c2cnn3-c2cccc(C)c2)C1 (stereo not given) | 1% | 24µM* | 17% | 24% | 28% | ?
O=C(Nc1ccc2c(c1)OCCO2)c1ccc(CN2CCOCC2)cc1 | 3% | 11µM* | 2% | 28% | 3.5µM* | 4%
Cc1ccc2c(c1)COc1c3ccc(C(=O)N4CCCCC4)cc3nn1-2 | · | 3.8µM* | · | 3.2µM* | ? | ?
O=C(CSc1nnc(NC(=O)c2ccc(F)cc2F)s1)NC1CC1 | · | 7.6µM* | · | ? | ? | ?
CN(C)c1ccc(/C=C2/C=C(c3ccc4c(c3)CCCC4)OC2=O)cc1 | · | -19% | · | -5% | -4% | 0%
O=C(CN1CCCC1)Nc1ccc(NC(=O)Nc2ccccc2Cl)cc1 | -3% | 21µM* | 19% | 16% | 19% | ?
CC(=O)Nc1cccc(-c2nnc(SCC(=O)n3c4c(c5ccccc53)CCCC4)n2C)c1 | -5% | ? | 17% | 0% | 12% | -6%
O=C(Nc1cc(Br)ccc1O)c1cc(-c2ccccc2)on1 | · | -18% | · | 29% | 25% | 10%
COc1cccc2cc(-c3nc(-c4cccs4)no3)c(=O)oc12 | · | 0.076µM* | -8% | · | · | ·
CCC(Cn1nnc2ccccc2c1=O)NC(=O)Nc1cccc(Cl)c1 (stereo not given) | · | -10% | -12% | · | · | ·
CCOC(=O)c1ccc(NC(=O)c2nc[nH]c2C(=O)N[C@@H](CC(C)C)C(=O)OCc2ccccc2)cc1 | · | 5% | · | -1% | -1% | -4%
COc1ccc(CSc2nnc(SCc3ccc([N+](=O)[O-])cc3)s2)cc1 | -2% | -2% | -21% | 2% | -2% | 1%
Cc1ccc(NC(=S)NC(=O)c2ccc(Br)o2)c(C)c1 | -2% | 9.5µM* | 8.9µM* | ? | 2.8µM* | ?
O=C(CSc1ccc(-c2nc3ccccc3[nH]2)cn1)Nc1ccc2c(c1)OCCO2 | -10% | ? | 17% | 27% | ? | 10%
N#Cc1ccc(CSc2nnc(-c3c[nH]c4ccccc34)n2-c2ccccc2)cc1 | -2% | -1% | -13% | -1% | -9% | -17%
CC1CCN(C(=O)Cn2nnc(-c3ccc(C(C)C)cc3)n2)CC1 | · | 17µM* | · | 8% | 2% | -2%
Cc1ccc(NC(=O)Cc2ncon2)cc1Cl | · | 15µM* | · | 8% | 17% | 5%
Cc1cc(NCc2ccccn2)nc2ccccc12 | -2% | ? | 5% | 10% | 6% | 7%
NNc1nc2sc3c(c2c(=O)n1Cc1ccccc1)CCC3 | · | 6.7µM* | · | -4% | 17% | 6%
COCCCn1c(=O)c2ccccc2n(CC(=O)N2CCCc3ccccc32)c1=O | · | -1% | · | 2% | -6% | -4%

Compound activity from PubChem.
